From paper PMC11062922 (Nature Chemical Biology, 2023)

system: AAK1; design: species or system human, MV4-11 + K-562 + COLO205 + SK-N-BE2 + OVCAR-8; conditions: read-out: apparent Kd; compound concentrations:100 nM and 1000 nM (sheet 'Samples'); n = 1

`NCCNS(=O)(=O)c1ccc(-c2ccnc3[nH]ccc23)cc1` [GSK977617A] was tested. Which potency estimated from few doses did it give?
The potency estimated from few doses was 429 nM.

`O=C1NC(=O)C(N2CCc3ccccc32)=C1c1ccccc1Cl` [SB-373598] was tested. Which potency estimated from few doses did it give?
Its potency estimated from few doses is 284 nM.

For `Cl.Cl.NCC(C(=O)Nc1cc(Br)c(-c2ccnc3[nH]ccc23)s1)c1ccccc1.NCC(C(=O)Nc1cc(Br)c(-c2ccnc3[nH]ccc23)s1)c1ccccc1` (stereo not shown) [GSK1269851A], which potency estimated from few doses is on record?
The potency estimated from few doses was 84.4 nM.

With `CC(C)N1CCC(n2cnc(-c3ccc(F)cc3)c2-c2ccnc(N)n2)CC1` [SB-223132] as the compound, how does the potency estimated from few doses read?
Its potency estimated from few doses is 730 nM.

Which potency estimated from few doses does the source give for `CNC(=O)c1ccccc1Nc1nc(Nc2ccc(N3CCOCC3)cc2)ncc1Cl.Cl` [GSK1576028A] here?
Its potency estimated from few doses is 142 nM.

How did the potency estimated from few doses turn out when `CN1C[C@@H]2Cn3c(c(C4=C(c5cn(C)c6ccccc56)C(=O)NC4=O)c4ccccc43)C[C@H]2C1.Cl` [RO0320234-001] was run?
Its potency estimated from few doses is 403 nM.

How did the potency estimated from few doses turn out when `Cc1ccc2c(-c3ccncc3)c(-c3ccc(F)cc3)nn2c1.Cl` [GW461484A] was run?
The potency estimated from few doses was 767 nM.
